Measured values from PubChem BioAssay AID624114 (Johns Hopkins Ion Channel Center, 2012).
The whole screen tested about 4,000 compounds, of which about 15 (0.4%) were called active.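 The calls were made as follows: active = calcium fluorescence ratio, averaged over duplicates, at least 3 SD of the buffer-well ratio, meaning a nonspecific response in receptor-free cells; inactive = the rest.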 Only a sample is shown.

Assay: calcium response in parental HEK293 cells, primary screen, counter-screen for MrgX1 allosteric activator project, cell-based, Fluo-4 calcium flux, duplicate (AID 624114);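 also: untransfected parental HEK293 lacking MrgX1 used as counterscreen for MrgX1 allosteric activators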
Conditions: Fluo-4 fluorescence ratio, at 10 µM
In the case of `Cc1ccnc(NC(=O)C(C)N2C(=O)c3ccccc3C2=O)c1` (configuration not stated), the outcome is reported as “inactive”. In the case of `CCC(C)c1ccccc1N1CC(C(=O)N2CCN(S(=O)(=O)c3ccc(F)cc3)CC2)CC1=O` (configuration not stated), the outcome is reported as “inactive”. For `Cc1ccc(Nc2nc(-c3ccc(O)cc3O)cs2)nc1`, the outcome was “inactive”. With `CCC(C)Sc1nc(C)nc2c1c(=O)n(C)c(=O)n2C` (configuration not stated) the outcome was “inactive”. For `Cc1ccnc(-n2sc3ccccc3c2=O)n1`, the outcome was “inactive”. With `CCOC(=O)C1=C(O)CSC1=Nc1cccc(Cl)c1` the outcome was “inactive”. In the case of `COCc1nnc(NC(=O)c2ccc3c(c2)OCO3)s1`, the outcome is reported as “inactive”. For `CC1(C(=O)O)CCC(C(=O)Nc2ccc(Cl)c(Cl)c2)C1(C)C` (configuration not stated), the outcome was “inactive”. For `CC(C)CNc1ncnc2c1cnn2Cc1ccc(Cl)cc1`, the outcome was “inactive”. In the case of `CCc1ccc(N(CC(=O)Nc2sc3c(c2C(=O)OC)CCCC3)S(C)(=O)=O)cc1`, the outcome is reported as “inactive”. For `OCCn1c(-c2ccccc2)csc1=Nc1ccccc1`, the outcome was “inactive”. For `CCOc1ccc(NC(=O)CCNC(=O)c2ccc(Br)cc2)cc1`, the outcome was “inactive”. With `Cc1ccc(C(C(=O)NC2CCCCC2)N(C(=O)c2csnn2)C2CC2)o1` (configuration not stated) the outcome was “inactive”. In the case of `COc1ccc(-c2cc(C(F)(F)F)nc(S(C)(=O)=O)n2)cc1OC`, the outcome is reported as “inactive”. With `O=C(C1CCN(S(=O)(=O)c2cnc[nH]2)CC1)N1CCN(Cc2ccc3c(c2)OCO3)CC1` the outcome was “inactive”. With `O=C(Nc1cccc(Cl)c1)c1cncn1-c1ccc(F)cc1` the outcome was “inactive”. With `Cc1nonc1C1CCCN1Cc1nc(-c2ccc(F)cc2F)oc1C` (configuration not stated) the outcome was “inactive”. With `Cc1ccc2c(C)c(C(=O)N(C)CCC3CCCCO3)oc2c1C` (configuration not stated) the outcome was “inactive”. With `O=C(CN1CCN(c2ccc(Cl)cc2)CC1)N1CCCC1` the outcome was “inactive”. In the case of `COc1cc2c(cc1O)C(SC)=NC(C)(C)C2`, the outcome is reported as “inactive”. For `FC(F)Oc1ccc(NC(=S)NCc2ccco2)cc1Cl`, the outcome was “inactive”. In the case of `COc1ccc(Nc2nnc(C)c3ccccc23)cc1`, the outcome is reported as “inactive”. With `Cc1c(C)c2c(OCC(=O)N[C@@H](C(=O)O)c3ccccc3)cc3c(c2oc1=O)CCC(C)(C)O3` the outcome was “inactive”. In the case of `CCSc1nsc(NC(=O)Nc2cccc(C(C)=O)c2)n1`, the outcome is reported as “inactive”. With `Cc1c(C(=O)N2CCN(c3ccc(F)cc3)CC2)oc2c1C(=O)CCC2` the outcome was “inactive”. With `O=C(c1cccc(S(=O)(=O)Nc2ccccc2Cl)c1)N1CCN(C(=O)c2ccco2)CC1` the outcome was “inactive”. For `O=C(Cn1c(-c2cncs2)nc2ccccc21)NC1CCCC1`, the outcome was “inactive”. With `CC1(C)CC2CC(C)(CN2c2ncnc3ccc(Br)cc23)C1` (configuration not stated) the outcome was “inactive”. For `CCOC(=O)c1c(NC(=O)CSc2cn(CC)c3ccccc23)sc2c1CCC2`, the outcome was “inactive”. For `O=C(O)CSC(NC(=O)c1cccnc1)(C(F)(F)F)C(F)(F)F`, the outcome was “inactive”. With `CCOC(=O)N1CCN(C(=O)COCc2cc(-c3ccc4c(c3)OCO4)on2)CC1` the outcome was “inactive”. With `COc1ccc(C(=O)Nc2c(N)nc(SCC(=O)N3CCC(C)CC3)[nH]c2=O)cc1OC` the outcome was “inactive”. For `CCOc1cc(-c2conc2N)cc(OCC)c1OCC`, the outcome was “inactive”. For `O=C1CCCN1CCCNC(=S)Nc1ccc(F)c(Cl)c1`, the outcome was “inactive”. With `COc1ccc(C(=O)NNC(=S)NC(=O)c2ccccc2)cc1` the outcome was “inactive”. In the case of `Nc1ccc(Oc2ccc(Cl)cc2)cc1`, the outcome is reported as “inactive”. For `CN(CC(=O)Nc1ccccc1Cl)C(=O)COc1cccc2c1OC(C)(C)C2`, the outcome was “inactive”. With `CCOc1ccc2nc(/N=C/c3nc(-c4ccccc4)oc3O)sc2c1` the outcome was “inactive”. In the case of `FC(F)(F)c1cc(-c2cccs2)nc(NCc2ccco2)n1`, the outcome is reported as “inactive”. In the case of `O=C(CSc1c2c(nc3ccc(Cl)cc13)CCCC2)NCc1ccco1`, the outcome is reported as “inactive”. For `COc1ccc(Nc2nc(-c3cccnc3)nc3ccccc23)cn1`, the outcome was “inactive”. With `CN(C)CCn1c(=S)[nH]c2ccc(Cl)cc2c1=O` the outcome was “inactive”. With `COC(=O)c1sccc1NS(=O)(=O)c1ccc(F)cc1F` the outcome was “inactive”. For `COc1ccc2c(c1)OC(O)(C(F)(F)C(F)F)CC2=O` (configuration not stated), the outcome was “inactive”. For `CC(C)NC(=S)Nc1cccc2cnccc12`, the outcome was “inactive”. In the case of `C=CCNC(=O)c1cc(-c2ccccc2O)on1`, the outcome is reported as “inactive”. For `O=C(Nc1ccccc1N1CCCCC1)c1ccc2nccnc2c1`, the outcome was “inactive”. With `Cc1ccc2c(c1)c1ncnc(N3CCc4ccccc4C3)c1n2C` the outcome was “inactive”. In the case of `CCc1ccc2nc3sc(C(=O)Nc4nnc(CC)s4)c(N)c3cc2c1`, the outcome is reported as “inactive”. In the case of `COc1ccc(C(=O)NC(=S)NNC(=O)c2c(-c3ccccc3)noc2C)cc1`, the outcome is reported as “inactive”. With `COc1ccccc1N(CC(=O)N1CCCCC1)S(=O)(=O)c1ccccc1` the outcome was “inactive”. For `CC(C)OCCCNc1ncnc2c1[nH]c1ccc(F)cc12`, the outcome was “inactive”. In the case of `COc1cc(CCC(=O)Nc2ccncc2Cl)cc(OC)c1OC`, the outcome is reported as “inactive”. With `CCCc1[nH]nc2c1C(c1ccc(Br)s1)C(C#N)=C(N)O2` (configuration not stated) the outcome was “inactive”. With `O=C(Cc1ccccn1)c1ccc(O)cc1O` the outcome was “inactive”. In the case of `Cc1cccn2c(=O)c(/C=C3\SC(=S)N(CC(C)C)C3=O)c(NCCCOC(C)C)nc12`, the outcome is reported as “inactive”. With `O=C(Nc1ccccc1N1CCOCC1)c1csc2c1CCCC2` the outcome was “inactive”. For `Brc1ccccc1C1Nc2cccc3cccc(c23)N1`, the outcome was “inactive”. In the case of `Cc1ccc(NC2(C#N)C(=O)Nc3ccccc32)cc1` (configuration not stated), the outcome is reported as “inactive”. With `Cc1nccn1CCC1CCCCN1C(=O)CCc1nnc(-c2ccsc2)o1` (configuration not stated) the outcome was “inactive”. With `OCc1ccc(OCCCOc2cccc3cccnc23)cc1` the outcome was “inactive”. In the case of `COc1ccc(NC(=O)c2cc(-c3ccc(C)o3)nc3ccccc23)cc1`, the outcome is reported as “inactive”. With `CN1/C(=C\C=C2\N=C(c3ccc(F)cc3)OC2=O)C(C)(C)c2ccccc21` the outcome was “inactive”. With `COc1cc(C)c(C)cc1S(=O)(=O)N1CCCc2ccccc21` the outcome was “inactive”. With `Cc1ccc(CS(=O)(=O)c2ncc(Cl)c(C(=O)Nc3nnc(C)s3)n2)cc1` the outcome was “inactive”. With `O=C(Nc1nnc(-c2ccccc2)o1)c1cc(-c2cccs2)nc2ccccc12` the outcome was “inactive”. In the case of `COC(=O)Cn1c(O)c(N=NC(=O)OC)c2ccccc21`, the outcome is reported as “inactive”. For `CN(c1cccc(NC(=O)Nc2ccc(Cl)cc2)c1)S(C)(=O)=O`, the outcome was “inactive”. With `CCc1cc(=O)oc2cc(C)cc(OCC(=O)N3CCC[C@@H]3C(=O)O)c12` the outcome was “inactive”. For `CCOC(=O)c1c(C)[nH]c(=S)c(C#N)c1-c1ccccc1`, the outcome was “inactive”. For `CCOc1ccccc1C1CC(c2ccc(Cl)cc2)Nc2nc(N)nn21` (configuration not stated), the outcome was “inactive”. For `Cc1c(C(=O)N2CCCc3ccccc32)sc2nc(-c3ccccc3)cn12`, the outcome was “inactive”. For `O=C(Cc1nc2ccccc2[nH]c1=O)c1ccc(Cl)cc1`, the outcome was “inactive”. For `COc1cc(C2/C(=C(\O)c3ccc4c(c3)CC(C)O4)C(=O)C(=O)N2Cc2ccco2)ccc1O` (configuration not stated), the outcome was “inactive”. For `CCc1nnc(NC(=O)CSc2nc3c(c(=O)n2-c2ccccc2OC)SCC3)s1`, the outcome was “inactive”. For `N=C(N)SCc1cccc2ccccc12`, the outcome was “inactive”. With `CCCCC(=O)NNC(=S)NC(=O)C(c1ccccc1)c1ccccc1` the outcome was “inactive”. For `Cc1occc1C(=O)Nc1nnc(-c2ccncc2)s1`, the outcome was “inactive”. With `Cc1ccc2nc(-c3ccc(NC(=O)c4cccnc4)cc3)oc2c1` the outcome was “inactive”. With `COCCNC(=O)C1CCN(S(=O)(=O)c2ccc3c(c2)OCCO3)CC1` the outcome was “inactive”. With `CCN(CC)c1ccc(C2C3CCCCC3(O)CCN2CC(=O)Nc2ccccc2)cc1` (configuration not stated) the outcome was “inactive”. In the case of `COC(=O)c1c(NC(=O)CN(c2ccc(C)c(C)c2)S(C)(=O)=O)sc2c1CCCC2`, the outcome is reported as “inactive”. With `CC(C)(C)Nc1c(-c2cccs2)nc2ccccn12` the outcome was “inactive”. In the case of `Cc1onc(-c2ccccc2)c1C(=O)NNC(=S)NC(=O)c1ccc(F)cc1`, the outcome is reported as “inactive”. In the case of `COc1cccc(CCNC(=O)COc2cccc3c2OC(C)(C)C3)c1`, the outcome is reported as “inactive”. For `COc1ccc(-n2c(SCC(=O)NCc3ccco3)nnc2-c2c[nH]c3ccccc23)cc1`, the outcome was “inactive”. For `CCS(=O)(=O)c1ccc2c(c1)N(S(=O)(=O)c1ccccc1)CC(C(=O)O)O2` (configuration not stated), the outcome was “inactive”. For `Cc1nn(C(=O)c2ccoc2C)c(N)c1-c1ccccc1`, the outcome was “inactive”. With `O=C(COC(=O)C1CCN(S(=O)(=O)c2ccc3c(c2)OCCO3)CC1)Nc1ccccc1OC(F)F` the outcome was “inactive”. In the case of `CC(=O)N(C)c1ccc(NC(=O)C(F)(F)F)cc1`, the outcome is reported as “inactive”. For `O=C(CC(O)(C(F)(F)F)C(F)(F)F)Nc1ccc(Cl)c(Cl)c1`, the outcome was “inactive”. With `O=C(CCN1CCc2ccccc2C(O)(c2ccccc2)C1)c1ccc2c(c1)OCCO2` (configuration not stated) the outcome was “inactive”. With `COc1ccc(C2SCCN2S(=O)(=O)c2ccccc2)cc1OC` (configuration not stated) the outcome was “inactive”. For `CCc1cc2c(SCC(=O)Nc3ncc(Cl)c(C)c3Cl)ncnc2s1`, the outcome was “inactive”. With `CCOC(=O)c1c(NC(=O)CNC2CCCc3ccccc32)sc(C(N)=O)c1C` (configuration not stated) the outcome was “inactive”. In the case of `O=S(=O)(c1ccc2ccccc2c1)N1CCN(S(=O)(=O)N2CCOCC2)CC1`, the outcome is reported as “inactive”. With `Cc1cc(=O)oc2cc(NC(=O)C3CC(=O)N(Cc4ccccc4)C3)ccc12` (configuration not stated) the outcome was “inactive”. In the case of `CCN(C(=O)CSc1nnc2ccccn12)C1CCS(=O)(=O)C1` (configuration not stated), the outcome is reported as “inactive”. In the case of `CC(=O)N(C1=C(Cl)C(=O)c2ccccc2C1=O)c1ccc(C(=O)O)cc1`, the outcome is reported as “inactive”. For `COc1ccc(C(=O)CSc2n[nH]c(N)n2)cc1`, the outcome was “inactive”. In the case of `O=C(Nc1ccccc1)c1nnsc1S(=O)(=O)c1ccc(Cl)cc1`, the outcome is reported as “inactive”. For `Cc1ccc2cc(/C=N/Nc3ccc(C(=O)O)cc3)c(Cl)nc2c1`, the outcome was “inactive”. For `c1ccc(-c2[nH]ncc2-c2nc3ccccc3[nH]2)cc1`, the outcome was “inactive”. With `COc1ccccc1Oc1nc(-c2cccnc2)nc2ccccc12` the outcome was “inactive”. For `O=c1c2cc(Br)ccc2nc(-c2cccc(Cl)c2)n1O`, the outcome was “inactive”. For `COc1ccc([N+](=O)[O-])cc1NC(=O)COC(=O)/C=C/c1ccco1`, the outcome was “inactive”. For `C=CCSc1nc(Cc2ccc(Cl)cc2)nc2ccccc12`, the outcome was “inactive”. With `NC(=O)c1c(Nc2nc3c(F)cccc3s2)sc2c1CCCC2` the outcome was “inactive”. With `CCN(CC)CC(=O)Nc1nn(-c2ccccc2)nc1C(N)=O` the outcome was “inactive”. For `Cc1ccc(C(=O)COC(=O)CCN2C(=O)C3C4CC(C(Br)C4Br)C3C2=O)cc1` (configuration not stated), the outcome was “inactive”. For `Cc1ccc(-n2cnc3ncnc(-c4ccccc4)c32)cc1`, the outcome was “inactive”. In the case of `CCOC(=O)Nc1ccc2c(c1)N(C(=O)CCN1CCN(CCO)CC1)c1ccccc1CC2`, the outcome is reported as “inactive”.
